The text below walks through data of PubChem BioAssay (Tox21).

Values joined by “and” are separate entries in the source; they are usually repeats but may differ in a detail not shown here. Identical values can stand only once. Results filed as inconclusive are left out. The source holds several records for some structures; these can differ, active in one and inactive in another. Active and inactive are the calls of the source. Unless noted, the call rests on the fitted dose curve.

Assay [1] in a line: qHTS assay to identify small molecule antagonists of the sonic hedgehog signaling (Shh) pathway (AID 1259369). Further: nearly all actives have a fitted effect of over 45% in size. Further: potency means the concentration at half of the fitted maximal effect. Put shortly: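 NIH/3T3-derived Gli1-Luc reporter cells plated 4 h, dosed with compound, then stimulated with conditioned medium for 24 h at 37 C. Firefly luciferase luminescence read after 30 min with detection reagent at room temperature.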
On the technique in general: In qHTS, concentration-response curves come from the screen itself.

The target in assay [2] is Estrogen receptor beta (Homo sapiens) (UniProt Q92731). In words: qHTS assay to identify small molecule agonists of the estrogen receptor beta (ER-beta) signaling pathway (AID 1259377; active means well fitted activation curve with a large enough effect in the signal ratio in the repeat runs, not every such curve was filed as active; the % refers to the signal ratio). Put shortly:
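A UAS-controlled beta-lactamase reporter in ER-beta-UAS-bla HEK293T cells reports receptor activation. Compounds act for 16 hr at 37C in 2% charcoal-stripped serum, and a FRET substrate is read by fluorescence after 2 hours.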

The target is the same in assay [3]. The assay can be described thus: qHTS assay to identify small molecule antagonists of the estrogen receptor beta (ER-beta) signaling pathway (AID 1259378; active means well fitted inhibition curve with a large enough effect in the signal ratio in the repeat runs, not every such curve was filed as active; the % refers to the signal ratio; further: potency means the concentration at half of the fitted maximal effect). The method in brief: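 ER-beta-UAS-bla HEK293T (GripTite) cells in 2% charcoal-stripped FBS medium were preincubated 6 hr at 37C, dosed with compound, then stimulated with 1 nM E2 (final) for 16 hr; beta-lactamase reporter read by B/G FRET fluorescence after 2 hr substrate loading.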

Assay [4] can be described thus: qHTS assay to identify small molecule agonists of the estrogen receptor beta (ER-beta) signaling pathway - cell viability counter screen (AID 1259380; active means well fitted curve in the direction sought with a large enough effect in the repeat runs; an effect the other way counts as inactive or inconclusive; further: nearly all actives have a fitted effect of over 30% in size; further: potency means the concentration at half of the fitted maximal effect). Put shortly:
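ER-beta-UAS-bla HEK293T cells in medium with 2% charcoal-stripped FBS, pre-incubated 6 hr, then treated 16 hr at 37C. Cytotoxicity read in the same wells by CellTiter-Glo luminescence after 30 min at room temperature.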

Assay [5] in a line: qHTS assay to identify small molecule antagonists of the estrogen receptor beta (ER-beta) signaling pathway - cell viability counter screen (AID 1259382; active means well fitted curve in the direction sought with a large enough effect in the repeat runs; an effect the other way counts as inactive or inconclusive; further: nearly all actives have a fitted effect of over 55% in size; further: potency means the concentration at half of the fitted maximal effect). The method in brief:
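ER-beta-UAS-bla HEK293T cells in 2% charcoal-stripped FBS medium, treated with compound plus 1 nM 17-beta-estradiol for 16 h at 37C. Viability read by CellTiter-Glo luminescence after 30 min at room temperature in the same wells.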

The target of assay [6] is Estrogen receptor (Homo sapiens) (UniProt P03372). In words: qHTS assay to identify small molecule agonists of the estrogen receptor alpha (ER-alpha) signaling pathway in the presence of an antagonist (AID 1259383). Further: top concentration of the series differs between compounds; nearly all actives have a fitted effect of over 15% in size. Put shortly: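 VM7Luc4E2 cells express endogenous full-length ER-alpha with an ERE-luciferase reporter and were hormone-deprived for 5 days. Compounds at 15 concentrations were added with 10.0nM ICI-182,780 for 22hr at 37C. Luminescence was read with ONE-Glo.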

A short description of assay [7]: qHTS assay to identify small molecule agonists or antagonists of the thyroid stimulating hormone receptor (TSHR) signaling pathway - wild type cell line counter screen (AID 1259384). Put shortly:
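Wild-type HEK293 cells were plated 18 h at 37 C/5% CO2, pin-dosed with compound plus Ro20-1724 medium, held 30 min at room temperature, then given cAMP-d2 and anti-cAMP-cryptate; fluorescence was read after 1 h. Fifteen concentrations, triplicate.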

The nature of assay [8]: qHTS assay to identify small molecule agonists of the androgen receptor (AR) signaling pathway in the presence of an antagonist - cell viability counter screen (AID 1259379; active means well fitted curve in the direction sought with a large enough effect in the repeat runs; an effect the other way counts as inactive or inconclusive; further: nearly all actives have a fitted effect of over 25% in size; further: potency means the concentration at half of the fitted maximal effect). Put shortly:
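MDA-kb2 cells (MMTV-luciferase, AR/GR), 3,000/well, 5 h attachment, then 3.0 µM nilutamide (final) and compounds at 15 concentrations. Viability by CellTiter-Fluor fluorescence after 16 h at 37 °C, 0% CO2, in the reporter wells.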

The target of assay [9] is Androgen receptor (Homo sapiens) (UniProt P10275). In words: qHTS assay to identify small molecule agonists of the androgen receptor (AR) signaling pathway in the presence of an antagonist (AID 1259381). Further: nearly all actives have a fitted effect of over 15% in size. Further: potency means the concentration at half of the fitted maximal effect. Put shortly: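 MDA-kb2 cells carrying MMTV-luciferase (AR/GR responsive), 3,000 cells/well, co-treated with 3.0 uM nilutamide final. Compounds at 15 concentrations, 16 hr at 37C without CO2. Luciferase luminescence read after 30 min with ONE-Glo.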
Sequence of Androgen receptor (Homo sapiens) (P10275 whole entry, looked up): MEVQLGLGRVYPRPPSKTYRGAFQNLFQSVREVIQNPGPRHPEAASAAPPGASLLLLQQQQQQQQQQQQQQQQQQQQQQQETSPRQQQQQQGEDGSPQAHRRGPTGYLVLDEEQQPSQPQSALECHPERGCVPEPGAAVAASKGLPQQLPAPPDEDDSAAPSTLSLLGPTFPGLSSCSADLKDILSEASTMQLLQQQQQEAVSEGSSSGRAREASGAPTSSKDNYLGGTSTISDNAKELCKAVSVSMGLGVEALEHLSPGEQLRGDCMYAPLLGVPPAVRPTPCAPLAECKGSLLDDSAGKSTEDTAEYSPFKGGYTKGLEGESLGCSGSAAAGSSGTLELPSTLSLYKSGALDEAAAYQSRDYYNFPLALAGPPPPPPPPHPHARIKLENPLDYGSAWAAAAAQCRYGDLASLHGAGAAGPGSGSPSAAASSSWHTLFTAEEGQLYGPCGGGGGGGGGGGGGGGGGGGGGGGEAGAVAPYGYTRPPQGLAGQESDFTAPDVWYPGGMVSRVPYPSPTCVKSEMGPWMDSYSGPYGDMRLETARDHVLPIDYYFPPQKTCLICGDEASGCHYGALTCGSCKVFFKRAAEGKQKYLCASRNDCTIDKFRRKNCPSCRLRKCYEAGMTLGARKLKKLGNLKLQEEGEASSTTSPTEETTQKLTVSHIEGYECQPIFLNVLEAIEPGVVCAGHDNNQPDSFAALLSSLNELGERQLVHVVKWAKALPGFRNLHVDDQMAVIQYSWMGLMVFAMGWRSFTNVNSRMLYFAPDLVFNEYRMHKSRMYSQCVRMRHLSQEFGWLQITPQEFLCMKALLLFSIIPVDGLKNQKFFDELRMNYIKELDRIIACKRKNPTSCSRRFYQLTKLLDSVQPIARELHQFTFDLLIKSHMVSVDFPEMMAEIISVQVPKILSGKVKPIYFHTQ

Sequence of Estrogen receptor beta (Homo sapiens) (Q92731 whole entry, looked up): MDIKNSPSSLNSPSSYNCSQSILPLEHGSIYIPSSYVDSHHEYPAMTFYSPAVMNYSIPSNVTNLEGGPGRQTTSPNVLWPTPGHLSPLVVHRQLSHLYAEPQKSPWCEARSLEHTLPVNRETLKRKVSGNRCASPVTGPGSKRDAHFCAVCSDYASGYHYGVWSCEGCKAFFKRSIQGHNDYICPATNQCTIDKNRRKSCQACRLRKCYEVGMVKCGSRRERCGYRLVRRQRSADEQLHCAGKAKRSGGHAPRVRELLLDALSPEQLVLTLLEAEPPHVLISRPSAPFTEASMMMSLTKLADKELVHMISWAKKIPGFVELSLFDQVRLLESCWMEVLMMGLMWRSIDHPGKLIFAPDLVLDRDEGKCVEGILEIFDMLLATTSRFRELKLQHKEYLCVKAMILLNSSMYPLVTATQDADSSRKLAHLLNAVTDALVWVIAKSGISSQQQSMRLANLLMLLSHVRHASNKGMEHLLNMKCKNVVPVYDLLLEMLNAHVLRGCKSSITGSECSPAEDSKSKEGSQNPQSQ
Sequence of Estrogen receptor (Homo sapiens) (P03372 whole entry, looked up): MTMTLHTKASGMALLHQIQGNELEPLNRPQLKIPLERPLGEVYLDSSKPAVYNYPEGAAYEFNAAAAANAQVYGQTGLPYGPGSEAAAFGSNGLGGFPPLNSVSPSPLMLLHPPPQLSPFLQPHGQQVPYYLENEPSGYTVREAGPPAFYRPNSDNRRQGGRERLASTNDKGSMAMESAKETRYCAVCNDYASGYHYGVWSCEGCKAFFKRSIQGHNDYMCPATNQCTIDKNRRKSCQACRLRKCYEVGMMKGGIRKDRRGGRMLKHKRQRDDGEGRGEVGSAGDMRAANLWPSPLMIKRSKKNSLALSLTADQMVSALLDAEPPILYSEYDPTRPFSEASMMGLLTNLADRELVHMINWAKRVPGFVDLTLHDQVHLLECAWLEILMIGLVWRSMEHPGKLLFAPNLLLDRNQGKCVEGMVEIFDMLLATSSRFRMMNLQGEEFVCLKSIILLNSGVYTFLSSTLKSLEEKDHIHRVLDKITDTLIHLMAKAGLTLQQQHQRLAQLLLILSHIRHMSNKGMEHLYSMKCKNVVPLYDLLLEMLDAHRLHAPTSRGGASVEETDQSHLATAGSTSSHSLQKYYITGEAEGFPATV

Turning to `N#CC(Br)Br`, the Potency entry in assay [1], in [2], in assay [3], in [4], in assay [5] and in [6] was “inactive” each time. In addition, the result in [7] was inactive.
Turning to `OCC(O)CO`, the Potency entry in assay [1], in [2], in [3], in assay [4], in [5] and in [6] was “inactive” each time. For the same compound, in [7], the compound was classed as inactive.
Consider `CCOc1cc(Oc2ccc(C(F)(F)F)cc2Cl)ccc1[N+](=O)[O-]`, for which the Potency result in assay [1], in assay [2], in assay [3], in assay [8], in [4] and in [5] was “inactive” throughout. For the same compound, in [6], the Potency entry was “inactive”. Further, in assay [7], the result was inactive.
On to `CCOc1cc(C=O)ccc1O`, for which the Potency entry in assay [1], in [8], in assay [4] and in assay [5] was “inactive” each time. Besides, in assay [7], the result was inactive.
As to `Cc1ccc(OP(=O)(Oc2ccc(C)cc2)Oc2ccc(C)cc2)cc1`, the Potency result in [1] and in assay [5] was “inactive” throughout. The compound was called inactive in [7].
As for `O=P(Oc1ccccc1)(Oc1ccccc1)Oc1ccccc1`, the Potency in [1] was 1.08 µM (active) and 2.43 µM (active); in assay [4], 34.4 µM (active). Further, the Potency result in [2], in assay [8], in [5] and in assay [6] was “inactive” in each case. Moreover, the compound was classed as inactive in assay [7].
Regarding `CCc1cccc(CC)c1N(COC)C(=O)CCl`, the Potency is 26.4 µM (active) in [1] and 30.6 µM (active) in assay [3]. In addition, the Potency entry in [8], in [9], in [5] and in [6] was “inactive” each time. The compound was classed as inactive in assay [7].
For `CC(O)CCO` (stereo not given), the Potency result in [1], in [2], in [3], in [8] and in [5] was “inactive” throughout. Further, the call in assay [7] was inactive.
Take `CC(C)N(C(=O)SCC(Cl)=C(Cl)Cl)C(C)C`: the Potency entry in assay [1], in assay [2], in assay [3], in [8], in [4] and in [5] was “inactive” each time. Moreover, in [7], the compound was classed as inactive.
Regarding `CCOCN(C(=O)CCl)c1c(C)cccc1CC`, the Potency in [1] is 18.3 µM (active) and 19.3 µM (active); in assay [3] it was 21.7 µM (active). In [6], the Potency entry is “inactive”. In assay [7], the outcome was inactive.
In the case of `O=S(=O)(Oc1ccc(Cl)cc1)c1ccc(Cl)cc1`, the Potency result in [1], in [2], in [3], in [4], in [5] and in assay [6] was “inactive” each time. In addition, in assay [7], the compound was classed as inactive.
For the compound `CC(C)c1ccc(CO)cc1`, the Potency entry in assay [1], in assay [4], in assay [5] and in [6] was “inactive” each time. The call in [7] was inactive.
Take `C#C[C@]1(O)CC[C@H]2[C@@H]3CCC4=CC(=O)CC[C@]4(C)[C@H]3CC[C@@]21C`: the Potency result in assay [1], in assay [2], in [3], in assay [4] and in assay [5] was “inactive” each time. Moreover, in assay [7], the outcome was inactive.
Regarding `COC(=O)c1sccc1S(=O)(=O)NC(=O)Nc1nc(C)nc(OC)n1`, the Potency entry in assay [1], in assay [2], in [3], in assay [4], in [5] and in assay [6] was “inactive” throughout. Besides, the compound was called inactive in assay [7].
On to `NC(=S)Nc1ccccc1`, for which the Potency entry in [1], in assay [2], in assay [3] and in [6] was “inactive” each time. The Potency is 24.7 µM (active) and inactive in [8]; 27.8 µM (active) and inactive in assay [5]. The call in assay [7] was inactive.
Turning to `S=C1NCCN1`, the Potency entry in assay [1], in assay [8], in [4] and in assay [5] was “inactive” each time. In addition, the result in assay [7] was inactive.
For `Nc1ccc(Cl)cc1N`, the Potency result in assay [1] is “inactive and 30.6 µM (active)”; in [4], 54.5 µM (active); in assay [9] it was 4.86 µM (active). Also, the Potency result in assay [8] is “inactive”. In assay [7], the result was inactive.
For `CCC(C)(C)c1ccc(O)cc1`, the Potency result in assay [1], in assay [3], in assay [8], in [4], in assay [5] and in assay [6] was “inactive” each time. Also, the outcome in assay [7] was inactive.
For `COP(=S)(OC)Oc1ccc([N+](=O)[O-])cc1`, the Potency entry in [1], in assay [2], in [3], in [4], in assay [5] and in assay [6] was “inactive” in each case. Also, in assay [7], the outcome was inactive.
Take `CCN(CC)N=O`: the Potency result in assay [1], in [8], in assay [4] and in [5] was “inactive” in each case. In addition, the call in [7] was inactive.
With `CC(C)(OOC(C)(C)c1ccccc1)c1ccccc1`, the Potency result in [1], in [2], in assay [8], in assay [9] and in assay [5] was “inactive” each time. For the same compound, the compound was classed as inactive in assay [7].
In the case of `CCC(C)c1cc([N+](=O)[O-])cc([N+](=O)[O-])c1O` (stereo not given), the Potency entry in assay [1] was “inactive and 12.2 µM (active)”. The Potency entry in [2], in assay [3], in [4], in [5] and in [6] was “inactive” in each case. The compound was classed as inactive in [7].
Turning to `CCCCCc1cc(O)cc(O)c1`, in [1], the Potency was 24.4 µM (active) and 19.3 µM (active). In addition, the Potency entry in assay [4] and in [5] was “inactive” in each case. The result in assay [7] was inactive.
For `Cc1cc(Cl)ccc1OCCCC(=O)O`, the Potency entry in assay [1], in assay [2], in assay [4], in [9] and in [5] was “inactive” in each case. The call in assay [7] was inactive.
Turning to `N#Cc1cc(Br)c(O)c(Br)c1`, the Potency in assay [1] is 15.3 µM (active) and 7.41 µM (active). Further, the Potency result in [8], in [4], in assay [9], in [5] and in assay [6] was “inactive” in each case. Besides, the result in assay [7] was inactive.
Take `COP(=O)(OC)OC`: the Potency result in assay [1], in [8], in assay [9], in assay [5] and in [6] was “inactive” in each case. For the same compound, the compound was classed as inactive in [7].
In the case of `COc1ccc(C(CN(C)C)C2(O)CCCCC2)cc1` (stereo not given), the Potency entry in assay [1], in [4] and in assay [5] was “inactive” in each case. In addition, the outcome in assay [7] was inactive.
Turning to `Cc1ccccc1[N+](=O)[O-]`, the Potency result in assay [1], in assay [2], in [3], in [8], in assay [4] and in [5] was “inactive” throughout. In [6], the Potency entry was “inactive”. Also, in [7], the compound was classed as inactive.
In the case of `N#CCCCl`, the Potency entry in assay [1], in assay [8], in assay [4] and in [5] was “inactive” in each case. Further, the compound was called inactive in assay [7].
`CCOP(=S)(OCC)O/N=C(\C#N)c1ccccc1`: the Potency entry in assay [1], in assay [2], in assay [3], in [4] and in assay [5] was “inactive” each time. Besides, in [7], the compound was called inactive.
For the compound `CNC(=O)Oc1cccc2c1OC(C)(C)O2`, the Potency entry in assay [1], in [8], in assay [5] and in [6] was “inactive” in each case. Also, in assay [7], the compound was classed as inactive.
In the case of `CCOC(=S)S`, the Potency in assay [1] is 10.9 µM (active) and 13 µM (active). Further, the Potency result in [2] and in assay [8] was “inactive” in each case. In addition, the outcome in assay [7] was inactive.
